# Like-named read-outs stand apart in the source and are kept apart here.
# Tests used:
# [1] = tested on: FGFR1; details: concentration: 1 μM, replicates: in singlicate; n = 1
# [2] = tested on: FGFR2; details: concentration: 1 μM, replicates: in singlicate; n = 1
# [3] = tested on: FGFR3; details: concentration: 1 μM, replicates: in singlicate; n = 1
# [4] = tested on: FGFR4; details: concentration: 1 μM, replicates: in singlicate; n = 1
# [5] = tested on: FGR; details: concentration: 1 μM, replicates: in singlicate; n = 1
# [6] = tested on: FLT1; details: concentration: 1 μM, replicates: in singlicate; n = 1
# [7] = tested on: FLT3-autoinhibited; details: concentration: 1 μM, replicates: in singlicate; n = 1
# [8] = tested on: FLT3; details: concentration: 1 μM, replicates: in singlicate; n = 1
# [9] = tested on: FLT4; details: concentration: 1 μM, replicates: in singlicate; n = 1
# [10] = tested on: FRK; details: concentration: 1 μM, replicates: in singlicate; n = 1
# [11] = tested on: FYN; details: concentration: 1 μM, replicates: in singlicate; n = 1
# [12] = tested on: GAK; details: concentration: 1 μM, replicates: in singlicate; n = 1
# [13] = tested on: T1, GCN2(Kin.Dom.2,S808G); details: concentration: 1 μM, replicates: in singlicate; n = 1
# T1 construct: gene EIF2AK4
# [14] = tested on: GRK1; details: concentration: 1 μM, replicates: in singlicate; n = 1
# [15] = tested on: T2, GRK2; details: concentration: 1 μM, replicates: in singlicate; n = 1
# T2 construct: gene ADRBK1
# [16] = tested on: T3, GRK3; details: concentration: 1 μM, replicates: in singlicate; n = 1
# T3 construct: gene ADRBK2
# [17] = tested on: GRK4; details: concentration: 1 μM, replicates: in singlicate; n = 1
# [18] = tested on: GRK7; details: concentration: 1 μM, replicates: in singlicate; n = 1
# [19] = tested on: GSK3A; details: n = 1
# [20] = tested on: GSK3B; details: n = 1
# [21] = concentration: 1 μM, replicates: in singlicate
# 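Also: KINOMEscan kinase panel screen.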
smiles,measurement,setting,value
Cn1cc(-c2ccc3c(c2)CCN3C(=O)Cc2cccc(Cl)c2)c2c(N)ncnc21 [GSK2606590],%Inh,[1],23%
same,%Inh,[2],0%
same,%Inh,[3],0%
same,%Inh,[4],0%
same,%Inh,[5],35%
same,%Inh,[6],59%
same,%Inh,[7],1%
same,%Inh,[8],91.8%
same,%Inh,[9],45%
same,%Inh,[10],8%
same,%Inh,[11],27%
same,%Inh,[12],33%
same,%Inh,[13],43%
same,%Inh,[14],5%
same,%Inh,[15],0%
same,%Inh,[16],0%
same,%Inh,[17],11%
same,%Inh,[18],0%
same,%Inh,[19]; [21],5%
same,%Inh,[20]; [21],3%
COc1cccc(NC(=O)NC2CCN(c3ccnc(Nc4cc(OC)c(OC)c(OC)c4)n3)C2)c1 (stereo not drawn) [GSK1379763],%Inh,[1],0%
same,%Inh,[2],0%
same,%Inh,[3],8%
same,%Inh,[4],1%
same,%Inh,[5],25%
same,%Inh,[6],24%
same,%Inh,[7],14%
same,%Inh,[8],62%
same,%Inh,[9],37%
same,%Inh,[10],0%
same,%Inh,[11],42%
same,%Inh,[12],31%
same,%Inh,[13],4%
same,%Inh,[14],0%
same,%Inh,[15],0%
same,%Inh,[16],15%
same,%Inh,[17],0%
same,%Inh,[18],0%
same,%Inh,[19]; [21],0%
same,%Inh,[20]; [21],45%
O=C(Nc1cccc(Oc2ccc3nc(NC(=O)C4CC4)cn3n2)c1)c1ccccc1C(F)(F)F,%Inh,[1],1%
same,%Inh,[2],23%
same,%Inh,[3],0%
same,%Inh,[4],2%
same,%Inh,[5],55%
same,%Inh,[6],99.7%
same,%Inh,[7],0%
same,%Inh,[8],20%
same,%Inh,[9],99.9%
same,%Inh,[10],30%
same,%Inh,[11],33%
same,%Inh,[12],4%
same,%Inh,[13],7%
same,%Inh,[14],9%
same,%Inh,[15],0%
same,%Inh,[16],0%
same,%Inh,[17],46%
same,%Inh,[18],0%
same,%Inh,[19]; [21],7%
same,%Inh,[20]; [21],0%
FC(F)(F)c1ccc(/C=C/c2cncnc2Nc2ccc3[nH]c(Cc4ccccc4)nc3c2)cc1 [GW709199],%Inh,[1],20%
same,%Inh,[2],0%
same,%Inh,[3],0%
same,%Inh,[4],4%
same,%Inh,[5],34%
same,%Inh,[6],12%
same,%Inh,[7],0%
same,%Inh,[8],19%
same,%Inh,[9],0%
same,%Inh,[10],10%
same,%Inh,[11],10%
same,%Inh,[12],0%
same,%Inh,[13],0%
same,%Inh,[14],11%
same,%Inh,[15],0%
same,%Inh,[16],0%
same,%Inh,[17],18%
same,%Inh,[18],0%
same,%Inh,[19]; [21],39%
same,%Inh,[20]; [21],0%
Nc1ncnc2c1nc(-c1ccccc1)n2-c1ccccc1 [SKF-97293],%Inh,[1],12%
same,%Inh,[2],20%
same,%Inh,[3],0%
same,%Inh,[4],0%
same,%Inh,[5],31%
same,%Inh,[6],9%
same,%Inh,[7],14%
same,%Inh,[8],20%
same,%Inh,[9],0%
same,%Inh,[10],0%
same,%Inh,[11],0%
same,%Inh,[12],1%
same,%Inh,[13],0%
same,%Inh,[14],36%
same,%Inh,[15],0%
same,%Inh,[16],13%
same,%Inh,[17],13%
same,%Inh,[18],43%
same,%Inh,[19]; [21],0%
same,%Inh,[20]; [21],40%
COc1cc(Nc2ncc3c(C)nc(-c4cc5ccccc5[nH]4)n3n2)cc(OC)c1OC [GW869516],%Inh,[1],35%
same,%Inh,[2],21%
same,%Inh,[3],30%
same,%Inh,[4],15%
same,%Inh,[5],40%
same,%Inh,[6],23%
same,%Inh,[7],75%
same,%Inh,[8],96.3%
same,%Inh,[9],1%
same,%Inh,[10],39%
same,%Inh,[11],30%
same,%Inh,[12],34%
same,%Inh,[13],88%
same,%Inh,[14],0%
same,%Inh,[15],0%
same,%Inh,[16],0%
same,%Inh,[17],19%
same,%Inh,[18],0%
same,%Inh,[19]; [21],0%
same,%Inh,[20]; [21],0%
COC(=O)Nc1nc2cc(Oc3ccc(NC(=O)Nc4cc(C(F)(F)F)ccc4F)cn3)ccc2[nH]1.Cl.Cl [GW681170],%Inh,[1],7%
same,%Inh,[2],0%
same,%Inh,[3],4%
same,%Inh,[4],3%
same,%Inh,[5],15%
same,%Inh,[6],94.1%
same,%Inh,[7],40%
same,%Inh,[8],99.1%
same,%Inh,[9],79%
same,%Inh,[10],55%
same,%Inh,[11],41%
same,%Inh,[12],5%
same,%Inh,[13],0%
same,%Inh,[14],0%
same,%Inh,[15],0%
same,%Inh,[16],0%
same,%Inh,[17],0%
same,%Inh,[18],0%
same,%Inh,[19]; [21],0%
same,%Inh,[20]; [21],8%
CSc1cccc2c(-c3ccncn3)c(-c3ccc(F)cc3)nn12 [GW514786],%Inh,[1],0%
same,%Inh,[2],0%
same,%Inh,[3],4%
same,%Inh,[4],7%
same,%Inh,[5],10%
same,%Inh,[6],19%
same,%Inh,[7],0%
same,%Inh,[8],5%
same,%Inh,[9],0%
same,%Inh,[10],9%
same,%Inh,[11],17%
same,%Inh,[12],76%
same,%Inh,[13],0%
same,%Inh,[14],6%
same,%Inh,[15],7%
same,%Inh,[16],35%
same,%Inh,[17],100%
same,%Inh,[18],0%
same,%Inh,[19]; [21],5%
same,%Inh,[20]; [21],9%
CCn1c(-c2nonc2N)nc2c(C#CC(C)(C)O)ncc(OCCCCN)c21.O=C(O)C(F)(F)F.O=C(O)C(F)(F)F [GSK507274],%Inh,[1],0%
same,%Inh,[2],60%
same,%Inh,[3],5%
same,%Inh,[4],9%
same,%Inh,[5],33%
same,%Inh,[6],23%
same,%Inh,[7],0%
same,%Inh,[8],0%
same,%Inh,[9],15%
same,%Inh,[10],26%
same,%Inh,[11],0%
same,%Inh,[12],41%
same,%Inh,[13],13%
same,%Inh,[14],65%
same,%Inh,[15],0%
same,%Inh,[16],44%
same,%Inh,[17],21%
same,%Inh,[18],75%
same,%Inh,[19]; 1 µM,78%
same,%Inh,[20]; 1 µM,100%
